Bioassay records deposited in PubChem by National Center for Advancing Translational Sciences (NCATS).
An excerpt weighted towards active compounds, which were near 10% of everything screened.
HPGD inh: qHTS Assay for Inhibitors of HPGD (15-Hydroxyprostaglandin Dehydrogenase) | purified HPGD, NADH fluorescence kinetic, PGE2 substrate | Potency, µM, for the others: top-dose activity change, negative = inhibition, hits mostly inhibitors | hit rate 4.3% among 150,000; note: potency is the fitted concentration of half-maximal effect
Target sequence (P15428 whole entry, looked up): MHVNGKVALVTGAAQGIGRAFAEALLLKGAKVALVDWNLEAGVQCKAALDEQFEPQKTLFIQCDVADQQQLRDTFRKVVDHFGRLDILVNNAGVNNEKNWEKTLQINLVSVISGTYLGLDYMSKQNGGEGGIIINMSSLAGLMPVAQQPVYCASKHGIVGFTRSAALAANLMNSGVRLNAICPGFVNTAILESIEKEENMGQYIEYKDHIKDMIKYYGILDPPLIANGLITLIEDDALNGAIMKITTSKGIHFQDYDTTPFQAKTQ
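20 nM HPGD preincubated 15 min at room temperature with compound in 50 mM Tris-HCl pH 8, 0.01% Tween 20. Started with 1 mM NAD+ and 30 uM prostaglandin E2; NADH fluorescence (360/450 nm) read 5 times over 30-s intervals, last minus first.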
12-hLO inh: qHTS Assay for Inhibitors of 12-hLO (12-human lipoxygenase) | Polyunsaturated fatty acid lipoxygenase ALOX12 (Homo sapiens), P18054 | purified 12-hLO, xylenol orange hydroperoxide absorbance | Potency, µM (top dose mostly 57.1 µM), without a hit: at the top dose activity change, negative = inhibition, usual class: inhibitors | hit rate 0.12% among 150,000 | AID 1452, 2008; active = well fitted inhibition curve with a large enough effect; inconclusive = small, poorly fitted or top-dose-only effect; note: potency is the fitted concentration of half-maximal effect; nearly all actives have a fitted effect of over 55% in size
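150 nM 12hLO, 25 mM Hepes pH 7.0 + 0.01% Triton X-100; cpd preinc 15 min RT; 40 uM arachidonic acid, 30 min RT; Fe-XO 30 min; A573/A405 ratio as read-out.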
LMNA splice mod: qHTS Assay for Modulators of Lamin A Splicing | HeLa LMNA splicing GFP/RFP minigene ratio, 48 h | Potency, µM (highest dose often 46.1 µM), for inactives: at the top dose ratio change, negative = inhibition, hits mostly inhibitors | hit rate 0.01% among 200,000 | AID 1487, 2009; active = well fitted inhibition curve with a large enough effect in the signal ratio, with a control signal flat, not every such curve was filed as active; inconclusive = small, poorly fitted or top-dose-only effect, or effect the other way, or a change in a side signal; the % refers to the signal ratio; note: potency is the fitted concentration of half-maximal effect
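Read-out is the ratio of GFP to DsRed2 object intensity, acquired by 488 nm laser-scanning cytometry on HeLa lamin A-EGFP minigene reporter cells. Compound incubation 48 hrs at 37 °C in Opti-MEM with 2% FBS; DMSO 0.5% final.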
PNC assembly inh: High Content Assay for Compounds that inhibit the Assembly of the Perinucleolar Compartment | PC3M PTB-GFP, PNC prevalence imaging, 16 h; active compounds read low | activity change (PNC), negative = inhibition, % at 10 µM | hit rate 3.1% among 140,000 | AID 2417, 2010;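 active = readout at or below -70, meaning at least 70% loss of cells showing the perinucleolar compartment, a nuclear body marking cancer cells; inconclusive = readout between -30 and a set limit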;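 note: plate controls were DMSO wells for no effect and camptothecin positive control wells for full effect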
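Compounds are pinned in duplicate onto adhered PC3M cells stably expressing GFP-tagged PTB and incubated 16 h at 37 C. Cells are then fixed, nuclei stained with Hoechst, and PNC-positive cells counted.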
ALDH1A1 inh: qHTS Assay for Inhibitors of Aldehyde Dehydrogenase 1 (ALDH1A1) | Purified ALDH1A1, NADH fluorescence, propionaldehyde substrate | Potency, µM (doses to about 75.3 µM), inactives show at the highest dose activity, negative = inhibition, hits mostly inhibitors | hit rate 7.3% among 220,000 | Aldehyde dehydrogenase 1A1 (Homo sapiens), P00352;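 note: potency is the fitted concentration of half-maximal effect; plate controls were no enzyme wells and a reference inhibitor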
Active calls of the source: *; ? = inconclusive; . = no result given; [ ] = another dose, or the depositor's remark. Unless noted, calls come from the whole dose curve; as a rule, active = well fitted inhibition curve with a large enough effect (not every such curve was filed as active); inconclusive = small, poorly fitted or top-dose-only effect, or another doubt; inactive = no such curve, though single readings can be large or run the other way. Unless noted, % is set by controls: 0 for no effect and ±100 for the full control effect.

SMILES	HPGD inh	12-hLO inh	LMNA splice mod	PNC assembly inh	ALDH1A1 inh
CN1CCN(c2nc(-c3ccccc3C(F)(F)F)nc3ccccc23)CC1	.	.	-10%	.	-6%
O=C(Cn1nnc(-c2ccccc2-n2cnnn2)n1)c1ccccc1	-29%	3%	22%	?	13µM*
CCn1cnc2sc(-c3ccccc3)cc2c1=O	-21%	-1%	-5%	12	14µM*
CCN1CCN(C(=O)NC(C(=O)NC2C(=O)N3C(C(=O)O)=C(CSc4nnnn4C)CSC23)c2ccc(O)cc2)C(=O)C1=O (stereo not drawn)	-16%	0%[0.00818 µM]	0%	.	-3%
CCOC(=O)c1sc(N)c(C(=O)Nc2ccccc2)c1C	.	.	51%[46 µM]	.	11µM*
CC1CC(C)(C)Nc2ccc(N=O)cc21 (stereo not drawn)	.	.	?	.	10µM*
N#Cc1cnn(-c2nc3sc4c(c3c(=O)[nH]2)CCCC4)c1N	?	0%	-1%	17	2%
COc1ccc(C2CC(=O)N3CN(c4ccc(C)c(Cl)c4)CSC3=C2C#N)cc1 (stereo not drawn)	?	-27%	2%	63	3.2µM*
CCCCNC(=S)N/N=C1\C(=O)c2cccc3cccc1c23	-6%	-1%	5%	21	13µM*
Cc1ccc(NS(=O)(=O)c2ccc(Cl)s2)cc1S(=O)(=O)N(C)C	2%	-5%	?	-6	3.2µM*
COc1ccc(C2Nc3ccccc3C(=O)N2c2ccc(C)cc2)cc1Cn1nnc2ccccc21 (stereo not drawn)	.	-12%	-2%	?	-12%
CC1CCC2C(=O)N3C(CCC(C)C3c3ccc(-c4ccco4)cc3)C(=O)N2C1c1ccc(-c2ccco2)cc1 (stereo not drawn)	.	.	.	.	3.2µM*
CCOC(=O)/C=C/C(=O)OCC(=O)Nc1ccc(Cl)cc1Cl	.	.	-11%[46 µM]	.	25µM*
CN1CCN(CCCBr)CC1	-3%	1%[11.4 µM]	.	.	13%[13.5 µM]
CCN(CC)C(=S)SCC(=O)Nc1nc(-c2ccccc2)c(-c2ccccc2)o1	-10%	-4%	?	34	13µM*
COCCN(C(=O)Cc1cccs1)C(C(=O)NCc1ccc(OC)cc1)c1ccc(C)cc1 (stereo not drawn)	-27%	-4%	5%	8	2µM*
Cn1cc(S(=O)(=O)N2CCCCC2)cc1C(=O)Nc1ccc(OC(F)(F)F)cc1	.	.	13%[46 µM]	.	.
CCN(CC)CC[n+]1ccc2c(C)c3[nH]c4ccccc4c3c(C)c2c1	-6%	9%[11.4 µM]	.	.	2%[13.5 µM]
COc1ccccc1-c1nccc(NCc2cnc(C)cn2)n1	-17%	-5%	9%	.	3%
COc1ccc(C2CC(=O)C(CS(=O)(=O)c3ccccc3)C(=O)C2)cc1 (stereo not drawn)	.	.	.	.	7.9µM*
Cc1ccc2nc(C)cc(C(=O)OCC(=O)c3ccc(Cl)c([N+](=O)[O-])c3)c2c1	-19%	-7%	24%	5	20µM*
N/C(=N/OS(=O)(=O)c1ccc([N+](=O)[O-])cc1)c1ccncc1	.	.	?	.	32µM*
N#CCCCS(=O)(=O)c1nc2ccccc2s1	-21%	.	.	.	-6%
COC(=O)C1CCN(S(C)(=O)=O)CC1	-8%	2%	-1%	-100*	-9%
Cc1ccc2c(C)ccc(O)c2n1	-13%	-5%	-7%	-29	7%
SMILES	HPGD inh	12-hLO inh	LMNA splice mod	PNC assembly inh	ALDH1A1 inh
CC(C)c1[nH]nc2c1C(c1cccc(OC(=O)N3CCOCC3)c1)C(C#N)=C(N)O2 (stereo not drawn)	-14%	-6%	8%	-8	22µM*
CCCc1nc2ccccc2n1CCOc1ccccc1	?	-2%	-5%	25	-1%
CCOc1ccc(NS(=O)(=O)c2ccc(NC(C)=O)c(OC)c2)cc1	-1%	7%	0%	30	5µM*
COc1ccc(Cl)cc1NC(=O)c1cc(S(=O)(=O)NC2CCCCCC2)ccc1F	.	.	7%[46 µM]	.	.
COc1cccc(C(=O)Nc2ccccc2C(=O)OCc2cc(=O)n3c4c(sc3n2)CCCC4)c1	.	.	17%[46 µM]	.	.
CCCc1nc2c(nnn2Cc2ccccc2)c(=O)[nH]1	-26%	-4%	21%	-14	-2%
CCOC(=O)Cc1csc(-n2sc3ccccc3c2=O)n1	1.4µM*	4.5µM*	-7%	8	3.5µM*
CNc1nc(C)nc(N/N=C/c2ccccc2)n1	.	.	.	.	13µM*
O=C(O)c1ccc(N/N=C/c2ccc(-c3ccccc3)cc2)cc1	.	.	?	.	3%
CCOC(=O)N1CCN(CCC(=O)c2ccc(Cl)cc2)CC1	25µM*	-3%	?	2	0.089µM*
O=C(NCC(c1cccnc1)N1CCc2ccccc2C1)C(=O)Nc1cccc(Cl)c1 (stereo not drawn)	.	.	-4%[46 µM]	.	.
COc1ccc(CNC(=O)NC2CCCCC2)cc1	-15%	-3%	-2%	?	7%
Cc1cccc(CNc2ncnc3ccc(-c4ccccc4CN(C)C)cc23)c1	?	-4%	-18%	.	?
CN(C(=O)Cn1cnc2onc(-c3ccc(F)cc3)c2c1=O)c1ccccc1Cl	.	.	3%[46 µM]	.	.
OC(COCC1COc2ccccc2O1)CN1CCCCC1 (stereo not drawn)	2%	-4%	-8%	?	17%
COc1ccc(CC(=O)NCc2ccc3c(c2)OCO3)cc1	-6%	2%	7%	?	?
O=C(c1ccncc1)c1ccc(N2CCN(C3CC(=O)N(Cc4ccccc4)C3=O)CC2)cc1 (stereo not drawn)	-12%	-1%	?	22	-11%
COCCCN(CCCN)Cc1ccco1	-10%	4%	-19%	-17	8%
Cc1cc(C(=O)N2CCCCCC2)cs1	0.45µM*	0%	-1%	-124*	-5%
CCC1CN(C(=O)Nc2cccc3c2CCCC3)c2cc(C)ccc2O1 (stereo not drawn)	.	.	5%[46 µM]	.	.
O=C(c1nnsc1S(=O)c1ccc(Cl)cc1)N1CCOCC1 (stereo not drawn)	.	.	-19%[9.22 µM]	.	7.1µM*
COc1cccc(C(c2sc3ncnn3c2O)N2CCc3ccccc3C2)c1 (stereo not drawn)	?	5%	?	9	?
O=C(NCCc1ccccc1)C1CCC(CNS(=O)(=O)c2cccs2)CC1 (stereo not drawn)	.	.	.	.	4µM*
COc1ccc(CNc2ncncc2-c2ccc3c(c2)OCO3)c(OC)c1	-26%	7%	?	.	?
